Test results taken from PubChem BioAssay AID463173 (ICCB-Longwood Screening Facility, Harvard Medical School, 2010).
Screen size: about 52,000 compounds; about 4,300 (8.3%) were called active. This is one part of a sample in which actives are shown more often than they occur. Values without a mark were called inactive. Cut-off read from the data, not from the text of the source: active = survival mostly below about 52% (no sharp cut-off); inactive = mostly above about 56%.

The compounds below were run on DeltatarO mutant (assay: growth inhibition of S. aureus wild type versus tarO mutant, primary screen, teichoic acid synthesis inhibitors, RN4220, OD600 (AID 463173)). Conditions: OD600, 18 h, stronger effect = lower value, screened at 18.75 µg/mL (by protocol).

| Compound | survival |
| --- | --- |
| CCC(C)(C)NC(=O)Cn1c(-c2ccc(C)cc2)noc1=O | 86% |
| Cc1cc(C)cc(NS(=O)(=O)c2ccc3[nH]cc(C(=O)N4CCCCC4)c(=O)c3c2)c1 | 83% |
| CC1(C)c2ssc(=S)c2-c2ccccc2N1C(=O)CSC#N | 106% |
| COc1ccc(OC)c(NC(=O)CSC2=Nc3ccccc3C3=NC(CCC(=O)NCc4ccccc4)C(=O)N23)c1 (stereo unspecified) | 0% (active) |
| Cc1ccccc1C(=O)Nc1ccc2oc(-c3ccc(Cl)c(Cl)c3)nc2c1 | 64% |
| Cc1oc(-c2cccc(Cl)c2)nc1CN1CCC(C(=O)NCCCN2CCN(c3ccc(F)cc3)CC2)CC1 | 119% |
| CCc1c(C)sc2c1CCN(C(=O)Nc1ccccc1C(=O)OC)C2c1ccc(OC)cc1 (stereo unspecified) | 92% |
| CCN1C(=O)c2ccccc2Sc2ccc(NC(=O)Nc3ccccc3OC)cc21 | 61% |
| Cc1ccc(-c2nc3ncccn3c2Nc2ccc3c(c2)OCCO3)cc1 | 79% |
| CCN(Cc1ccc(OC)cc1)c1ccc(-c2nc(-c3ccncc3)no2)cc1[N+](=O)[O-] | 41% (active) |
| Cc1ccc(NC(=O)COCc2cc(-c3cccs3)on2)cc1Cl | 57% |
| Cc1cc(C)cc(Nc2cc(C(=O)NC3CCCCC3)c3ccccc3n2)c1 | 116% |
| O=C(Cc1csc2nc(-c3ccccc3)cn12)NCc1ccc(F)cc1 | 90% |
| CCCCS(=O)(=O)c1oc(-c2cccs2)nc1S(=O)(=O)c1ccccc1 | -5% (active) |
| COc1ccccc1CNC(=O)COCc1cc(-c2ccc3c(c2)OCO3)on1 | 25% (active) |
| COc1cccc(NC(=O)C(=O)NCC(c2ccc3c(c2)OCO3)N2CCOCC2)c1 (stereo unspecified) | 49% |
| COc1ccc(-c2noc(CSc3nnc(C)n3-c3ccc(OC)cc3)n2)cc1 | 77% |
| COc1ccc(Nc2nc(N)nc(CSc3nc4ccccc4s3)n2)cc1 | 21% (active) |
| Cc1ccc2cc(CN(CC3CCCO3)C(=O)C3CCC3)c3nnnn3c2c1 (stereo unspecified) | 95% |
| Cc1cc(C)c(Cn2c(=O)n(CCC(=O)NCc3ccc4c(c3)OCO4)c(=O)c3ccccc32)c(C)c1 | 108% |
| CCOC(=O)C1=C(CN2CCN(c3ccccc3OC)CC2)NC(=O)NC1c1ccccc1 (stereo unspecified) | 70% |
| Oc1c(C(c2ccccc2Cl)N2CCCC2)sc2nc(-c3ccco3)nn12 (stereo unspecified) | 83% |
| CN1CCN(C(=O)c2cnn(-c3ccc(F)cc3F)c2C2CCN(C(=O)OC(C)(C)C)CC2)CC1 | 80% |

| Compound | survival |
| --- | --- |
| Cc1cc(C)cc(NC(=O)CN(C)S(=O)(=O)c2ccc3c(c2)CCC(=O)N3)c1 | 90% |
| S=c1oc(-c2ccccc2)nn1CNc1ccccc1 | 83% |
| O=C(NCc1ccncc1)C1CCN(C(=O)c2cccc(Cl)c2)CC1 | 74% |
| COc1ccc(C(=O)NCC(c2ccco2)S(=O)(=O)c2cccs2)cc1 (stereo unspecified) | 100% |
| O=C(CSc1nc2c(c(=O)[nH]1)CCCC2)Nc1cccc(O)c1 | 68% |
| COc1cccc(-c2cc(C(F)(F)F)nc(NCCc3ccccc3)n2)c1 | -8% (active) |
| COC(=O)c1ccc(NC(=O)CSc2nc3cc4ccccc4cc3[nH]2)cc1 | 65% |
| Cc1ccc(C)c(N2CCN(S(=O)(=O)c3c(C)nc4sccn4c3=O)CC2)c1 | 92% |
| CCOC(=O)c1cc2c(=O)n3ccccc3nc2n(CCOC)c1=NC(=O)c1cc2ccccc2o1 | 58% |
| CCc1ccc(Cn2c(CNS(=O)(=O)c3ccc(F)c(Cl)c3)nc3cccnc32)cc1 | 20% (active) |
| O=S(=O)(NCc1csc(-c2ccccc2)n1)c1cccc(F)c1 | 79% |
| CCOC(=O)c1ccc(NC(=O)Cn2nnc(-c3ccc(C(F)(F)F)cc3)n2)cc1 | 87% |
| Cc1cccc(NC(=O)CCn2nc(C)c3c(C)n(-c4ccccc4)nc3c2=O)c1C | 57% |
| O=C(NC1CCCCC1)c1ccc(CSc2nc3cccnc3n2Cc2ccccc2)cc1 | 102% |
| Cc1ccc(CNc2ccc(-c3nc(-c4ccccn4)no3)cc2[N+](=O)[O-])cc1 | 104% |
| COc1ccc2c(C)c(CCC(=O)NCCc3ccc(OC)c(OC)c3)c(=O)oc2c1 | 88% |
| Cc1oc2ccc(O)c(CN(C)Cc3ccccc3)c2c1C(=O)Nc1ccccc1 | 92% |
| O=C(O)c1c2c(nc3ccc(F)cc13)CCCC2 | 89% |
| Cc1ccc(NC(=O)C2CCCN2S(=O)(=O)c2ccc3nc(-c4ccccc4)[nH]c3c2)cc1C (stereo unspecified) | 92% |
| Cc1cc(C)nc(Nc2nc3ccccc3c(=O)[nH]2)n1 | 74% (active) |
| CCC(C)NC(=O)c1cc2c(Cl)nc3ccc(C)cc3c2s1 (stereo unspecified) | 65% |
| CCc1ccccc1NC(=O)C1CCN(S(=O)(=O)c2ccccc2)CC1 | 56% |
| O=C(Cn1c(=O)n(-c2cccc(Cl)c2)c(=O)c2sc3ccccc3c21)NC1CCCCC1 | 127% |

| Compound | survival |
| --- | --- |
| CC1CCCCC1NC(=O)CSc1nccc(=O)[nH]1 (stereo unspecified) | 69% |
| CCC(C)Cn1c(/C=C/c2ccccc2)nc2ccccc21 (stereo unspecified) | -1% (active) |
| COc1ccc(OCC(=O)Nc2ccc(-c3nc4ncccc4o3)cc2)cc1 | 84% |
| COc1ccc(-c2nc3ccccc3o2)cc1NC(=O)c1ccc(OCC(C)C)cc1 | 40% |
| CCCC(=O)N1CCCC(c2nc(-c3ccc(OC)cc3)no2)C1 (stereo unspecified) | 82% |
| COc1ccc(N2CCN(S(=O)(=O)c3csc(C(N)=O)c3)CC2)cc1 | 90% |
| CCc1ccc(C(=O)c2cn(CC(=O)Nc3ccc(Cl)cc3)c3cc4c(cc3c2=O)OCO4)cc1 | 146% |
| CCOc1ccc(C(=O)Oc2c(Sc3ccccc3)c(C)nn2C(C)(C)C)cc1OCC | 57% |
| COc1ccc(NC(=O)c2nn(C)c3c2CS(=O)(=O)c2ccccc2-3)cc1Cl | 56% (active) |
| O=C(c1ccc2c(c1)N(Cc1ccc(Cl)cc1)C(=O)c1ccccc1S2(=O)=O)N1CCc2ccccc21 | 120% |
| Cc1ccc(CCNC(=O)CCCn2c(=O)c3ccccc3n(Cc3ccccc3C)c2=O)cc1 | 88% |
| Cc1ccc(NC(=O)c2cc(-c3ccc4c(c3)OCO4)on2)cc1 | 75% |
| NC(=O)CN(c1ccccc1)C1SC(=O)NC1=O (stereo unspecified) | 76% |
| Cc1ccc(-c2nn(CC(=O)Nc3cccc(C(F)(F)F)c3)c(=O)c3ccccc23)cc1 | 31% (active) |
| COC(=O)CN(C#N)c1nc(C)cc(C)n1 | 94% |
| O=C(c1cc2ccc3cccnc3c2[nH]1)N1CCN(c2ccc(Cl)cc2)CC1 | 84% |
| CCc1ccc(CNC(=O)c2cc3c(s2)-c2ccccc2OC3)cc1 | 61% |
| COc1ccc(OC)c(C2=NS(=O)(=O)N(C)C(C(=O)Nc3ccc(F)cc3F)=C2)c1 | 72% |
| Cc1ccc(C)c(S(=O)(=O)c2nnn3c2nc(NC2CCCCC2)c2sccc23)c1 | 40% |
| Cc1cc(Nc2cccc(C(F)(F)F)c2)nc2ccc(NC(=O)c3ccc(N(C)C)cc3)cc12 | 55% |
| COc1cc2c(cc1NC(=O)COc1cc(C)ccc1C)oc1ccccc12 | 79% |
| COC(=O)c1ccc(NC(=O)CN(Cc2ccccc2)S(=O)(=O)c2ccc(Cl)cc2)cc1 | 40% (active) |
| COc1cc(NC(=O)N2c3ccccc3Sc3ccccc32)cc(OC)c1 | 62% |

| Compound | survival |
| --- | --- |
| CCCCN(CC)CCCNC(=O)c1cn(CC(C)C)c(=O)c2c1c1ccccc1n2C | 115% |
| CCN1CCN(Cc2c(O)ccc3oc(C)c(C(=O)Nc4ccc(OC)cc4)c23)CC1 | 78% |
| Cc1ccc(NC(=O)c2cccc(NC(=O)N3CCSc4ncccc43)c2)cc1Cl | 88% |
| COc1ccc(Cn2c(CO)cnc2SCc2ccc(F)cc2)cc1 | 17% (active) |
| COc1ccc(NC(=O)c2ccco2)cc1NC(=O)C(C)Oc1ccc(Cl)cc1Cl (stereo unspecified) | 28% (active) |
| COc1ccc(-n2nnnc2C2CCN(S(=O)(=O)c3ccc(C)cc3)CC2)cc1 | 99% |
| O=c1oc2ccccc2n1CCCOc1ccccc1Cl | 3% (active) |
| Cc1ccccc1C(=O)N1CCC(c2nc3ccccc3s2)CC1 | 75% |
| CCOCCCNC(=O)c1c(NC(=O)c2cc(=O)c3ccccc3o2)sc2c1CCC2 | 48% |
| Cc1ccccc1N1CC(c2nc3ccccc3n2CCC2CCCCC2)CC1=O (stereo unspecified) | 16% (active) |
| Cc1cccc(C(=O)N2CCc3cc(CNS(=O)(=O)c4cccs4)ccc32)c1 | 74% |
| O=C(Cn1c(=O)c(C(F)(F)F)nc2ccccc21)Nc1cccc(Br)c1 | 99% |
| COc1ccc(-c2nc3ccccc3s2)cc1NC(=O)c1ccc(C#N)cc1F | 168% |
| Cn1c(=O)oc2cc(S(=O)(=O)N3CCCC(C(=O)NCc4ccc(F)cc4)C3)ccc21 (stereo unspecified) | 131% |
| O=C(CN1C(=O)C2(SCC(=O)N2c2cccc(Cl)c2)c2ccccc21)NC1CCCCC1 (stereo unspecified) | 86% |
| COc1ccccc1CNC(=O)c1c2c(nc3ccccc13)C(=O)N(C1CCCCC1)C2 | 99% |
| COc1ccc(CCNC(=O)c2ccc(Cn3c(=O)c4ccccc4n(CC(=O)C(C)(C)C)c3=O)cc2)cc1OC | 86% |
| CCCCOc1ccc(CN2C(=O)C(=O)c3cc(C)ccc32)cc1OC | 122% |
| Cc1ccc(NC(=O)C(=O)NCC(c2ccc3c(c2)OCO3)N2CCN(C)CC2)cc1C (stereo unspecified) | 68% |
| Cc1ccc(C(C)C)c(OCC(=O)Nc2ccc3c(c2)nc(CCNC(=O)c2ccco2)n3C)c1 | 54% |
| CC1=C(C(=O)Nc2ccc(Cl)cc2)C(CC(C)C)n2nc(SCc3ccccc3C)nc2N1 (stereo unspecified) | 127% |
| COc1cccc2c1ncc1c(-c3ccc(C)cc3)nn(-c3cccc([N+](=O)[O-])c3)c12 | 87% |
